# EP2 modulator = EP2 receptor modulators, cAMP readout, primary screen, cell-based, HTRF cAMP, PGE2 stimulation; 0.83% of 260,000 active; induction, % at 25 µM; Prostaglandin E2 receptor EP2 subtype (Homo sapiens), P43116; EP2-expressing cells, cAMP HTRF FRET, PGE2 co-stimulation;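 active = compounds whose cAMP rise, as percent of the full-agonist control response, exceeds 60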;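 note: rat C6 glioma line stably carrying human EP2 under a CMV promoter; the protocol text gives 20 µM as final concentration; 100% = response of wells given 1 µM PGE2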
# S1P3 antag-1 = S1P3 receptor antagonists, primary screen, cell-based. Sphingosine 1-phosphate receptor 3 (Homo sapiens), Q99500. CHO S1P3 NFAT-BLA reporter, FRET fluorescence, antagonist mode. inhibition, % at 4.98 µM. 0.27% of 170,000 active. AID 485, 2006;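 active = inhibition above the plate cutoff, the mean inhibition of test wells on that plate plus 3 SD, cut at about 28% in these data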;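 note: cells challenged with S1P at its EC80 of 0.8 µM; blue over green emission ratio from cleaved BLA substrate after 4 h stimulation; 0% = S1P-stimulated wells and 100% = unstimulated DMSO-only wells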
# Target sequence (Q99500 whole entry, looked up): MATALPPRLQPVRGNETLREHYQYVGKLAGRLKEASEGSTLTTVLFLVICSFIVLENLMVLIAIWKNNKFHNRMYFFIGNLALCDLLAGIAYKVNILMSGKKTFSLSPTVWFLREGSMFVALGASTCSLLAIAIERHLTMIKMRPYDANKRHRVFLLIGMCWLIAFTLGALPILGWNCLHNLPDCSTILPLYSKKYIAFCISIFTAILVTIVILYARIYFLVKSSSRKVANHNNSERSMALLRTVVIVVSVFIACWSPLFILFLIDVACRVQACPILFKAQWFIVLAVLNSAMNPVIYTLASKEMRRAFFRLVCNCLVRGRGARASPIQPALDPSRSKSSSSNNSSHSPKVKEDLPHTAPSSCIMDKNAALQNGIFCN
# S1P4 antag = S1P4 receptor antagonists, primary screen, cell-based; Sphingosine 1-phosphate receptor 4 (Homo sapiens), O95977; S1P4-expressing cells, antagonist mode, reporter read-out; inhibition, % at 4.98 µM; 0.26% of 220,000 active; in the data active = inhibition above about 29%;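 note: 0% = wells stimulated with agonist and 100% = vehicle wells without agonist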
# S1P4 agonist = S1P4 receptor agonists, primary screen, cell-based. Sphingosine 1-phosphate receptor 4 (Homo sapiens), O95977. S1P4-expressing cell line, agonist reporter assay. activation, % at 4.98 µM. 0.35% of 220,000 active; in the data active = activation above about 11%;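 note: 0% = DMSO vehicle and 100% = reference agonist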
# PGE2 EP2 inh = human EP2 receptor antagonists, primary screen, TR-FRET cAMP, C6 glioma cells; C6 glioma cells expressing human EP2; cells stimulated with saturating PGE2; inhibition, % at 25 µM; 0.52% of 260,000 active; AID 1422, 2008;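 active = percent inhibition above 40 after rounding to a whole number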;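 note: rat C6 glioma host cells with rolipram phosphodiesterase inhibitor present; the protocol text gives 20 µM as final concentration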
# S1P3 antag-2 = S1P3 receptor antagonists, retest, confirmation, cell-based; 30% of 240 active; shares compounds with S1P3 antag-1; CHO S1P3 NFAT-BLA reporter, FRET, antagonist mode; inhibition, % at 4.98 µM;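 active = inhibition above the hit threshold that was computed for the earlier primary screen, cut at about 30% in these data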;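 note: 0% = S1P-stimulated wells and 100% = unstimulated DMSO-only wells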
# EP2 cAMP induct = cAMP induction in EP2, EP4, beta2-AR and parental cells, confirmation, counter-screen for EP2 modulator project, cell-based, five parallel assays, C6 glioma, HEK293; calls only at 20 µM (by protocol); cAMP HTRF induction; plus low (about EC15) PGE2 agonist; shares compounds with EP2 modulator; 47% of 1,300 active;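 active = cAMP induction above 50% in the main assay while under 30% in all four parallel counter assays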;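 note: rat C6 glioma cells stably expressing human EP2 receptor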
# S1P4 antag conf = S1P4 receptor antagonists, human, confirmation, cell-based. shares compounds with S1P4 antag. S1P4-expressing cell line, antagonist mode, reporter read-out. inhibition, % at 4.98 µM. 71% of 520 active; in the data active = inhibition above about 30%
# S1P1 antagonist = S1P1 receptor antagonists, human, counter-screen for S1P4 antagonist project, cell-based; cell-based S1P1 antagonist counterscreen, inhibition; 37% of 520 active; inhibition, % at 4.98 µM; AID 1564, 2009; shares compounds with S1P4 antag; in the data active = inhibition above about 40%;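 note: receptor stimulated with S1P near its EC80; 0% = agonist stimulated wells and 100% = vehicle only wells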
# * = called active by the depositor; i = inactive; nt = no result given; ! = a repeat was not active. An excerpt weighted towards active compounds, which were near 2% of everything screened.
SMILES,EP2 modulator,S1P3 antag-1,S1P4 antag,S1P4 agonist,PGE2 EP2 inh,S1P3 antag-2,others
CC1CCc2c(sc(NC(=S)NC(=O)c3ccco3)c2C(N)=O)C1 (centres undefined),-70,nt,nt,nt,15,nt,
COC(=O)c1scc2c(=O)cc(C(F)(F)F)[nH]c12,8,32*,35*,1,8,24,S1P4 antag conf=69*;S1P1 antagonist=51*
CCC(C)(C)C1CCc2c(sc(N)c2C(N)=O)C1 (centres undefined),17,38*,-11,1,0,-3,
CC(OC(=O)c1ccc2c(=O)n3c(nc2c1)CCC3)C(N)=O (centres undefined),10,3,-5,-4,4,nt,
COc1ccc2c(c1)cc(C)c1nn(CC(=O)NCC3CC3)c(=O)n12,-5,nt,nt,nt,nt,nt,
O=S(=O)(Cc1ccccc1)Nc1ccc(S(=O)(=O)Nc2ncccn2)cc1,-14,nt,nt,nt,11,nt,
CCCCNc1ccc2c3c(cccc13)C(=O)N(CCCC)C2=O,3,47*,45*,0,5,59*,S1P4 antag conf=67*;S1P1 antagonist=98*
O=c1[nH]c2cc3c(cc2cc1CN(Cc1nnnn1CCc1ccccc1)C1CCCC1)OCO3,-13,nt,nt,nt,12,nt,
CCN1C(=O)C=CC1=O,-7,nt,nt,nt,13,nt,
CC(C)Sc1nc2sc3c(c2c2nnc(SCC(=O)NCc4ccco4)n12)CCCC3,58,-6,-20,3,11,nt,EP2 cAMP induct=i
Cc1cc(SCC(=O)Nc2cccnc2Cl)nc2ccccc12,67*,-1,-3,1,4,nt,EP2 cAMP induct=i
O=S(=O)(NC1CC1)c1ccc(S(=O)(=O)N2CCC3(CC2)OCCO3)cc1,-2,-2,-7,1,12,nt,
c1csc(-c2cnc3ccccc3n2)c1,3,4,-1,0,7,nt,
Oc1c(C(c2ccccc2Cl)N2CCCC2)ccc2cccnc12 (centres undefined),-21,-9,30*,-1,3,nt,S1P4 antag conf=112*;S1P1 antagonist=92*
CCOC(=O)C1CCN(c2c(-c3ccccc3)c3cc(Cl)ccc3[nH]c2=O)CC1,80*,-8,-9,-1,16,nt,EP2 cAMP induct=i
CN(Cc1ccccc1)Cc1nc2c(c(=O)n(C)c(=O)n2C)n1CCN1CCOCC1,7,nt,nt,nt,13,nt,
O=C(O)c1ccc(/C=C2\SC(=S)N(Nc3ccccc3)C2=O)cc1,-22,9,-12,-1,6,nt,
COc1cc(CNCCCN2CCOCC2)cc(Br)c1OCc1ccc(Cl)cc1,-38,4,30*,2,9,nt,S1P4 antag conf=52*;S1P1 antagonist=39
Cc1cc(C(F)(F)F)nc(SCCNC(=O)/C=C/c2ccc(F)cc2)n1,-22,nt,nt,nt,5,nt,
CC(=O)N(CCS(=O)(=O)c1ccc(Cl)cc1)Cc1cccs1,-20,-7,-1,0,13,nt,
CCCc1nc2c(=O)n(C)c(=O)nc-2n(C)n1,-34,72*,54*,2,12,107*,S1P4 antag conf=89*;S1P1 antagonist=56*
Cc1c(C)n(C)c2ccc(C(=O)Nc3cccc4ccccc34)cc12,-14,nt,44*,-3,14,nt,S1P4 antag conf=46*;S1P1 antagonist=12
CC(C)(C)NC(=S)N/N=C\c1ccc(-c2ccc([N+](=O)[O-])cc2)o1,-11,70*,45*,-3,10,73*,S1P4 antag conf=83*;S1P1 antagonist=134*
Cc1ccc2[nH]c(=O)c(CN(C(=O)Nc3ccccc3Cl)C3CCCC3)cc2c1,-37,nt,nt,nt,10,nt,
